Assay outcomes from PubChem BioAssay.
In the library only some 7.5% were active in any assay of this set; here they are far more common.
SMN2 splice enh – qHTS Assay for Enhancers of SMN2 Splice Variant Expression; 210,000 tested, 2.8% active; HEK293 SMN2-luciferase splicing reporter, luminescence, 30-36 h; Potency, µM (titrated, usually from 46.1 µM), inactives show top-dose activity change, positive = activation, actives largely listed as activators; note: % of control where 0% means no effect; nearly all actives have a fitted effect of over 55% in size
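qHTS luciferase splicing reporter: luminescence rises when SMN2 exon 7 is included in transfected HEK293 cells. Compound exposure lasted 30-36 h at 37C, with 4.5 mM final sodium butyrate as control, followed by a ONE-Glo read.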
Luc counter – Counterscreen for Luciferase (Kinase-Glo TM) Inhibition; AID 1379, 2008; Kinase-Glo luciferase, ATP luminescence, 8 min; 200,000 tested, 0.28% active; Luciferin 4-monooxygenase (Photuris pensylvanica), Q27757; Potency, µM (series often up to 38.3 µM), for inactives: top-dose activity change, negative = inhibition, actives largely listed as inhibitors; note: % is set by controls: 0 for no effect and ±100 for the full control effect; nearly all actives have a fitted effect of over 60% in size
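Inhibition of Kinase-Glo luciferase light generation was assessed at 10 uM ATP in pH 7.2 imidazole buffer, with luminescence measured after eight minutes at ambient temperature.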
Rab9 promoter act – qHTS Assay for Rab9 Promoter Activators | Huh7 Rab9 promoter-luciferase reporter, luminescence, 24 h | Potency, µM (top dose mostly 9.22 µM), without a hit: at the top dose activation, negative = inhibition, most hits filed as activators | 320,000 tested, 2.8% active | AID 485297, 2010; note: % of control where 0% means no effect; nearly all actives have a fitted effect of over 60% in size
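Using Huh7 cells stably transfected with Rab9 promoter–luciferase, compounds were incubated 24 h at 37 °C, 5% CO2; luciferase luminescence was read 10 min after reagent addition.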
FLuc counter – qHTS profiling assay for firefly luciferase inhibitor/activator using purifed enzyme and Km concentrations of substrates (counterscreen for miR-21 project); purified FLuc, Km substrates, luminescence inhibition; 360,000 tested, 6.9% active; Luciferin 4-monooxygenase (Photinus pyralis), P08659; Potency, µM (series often up to 57.5 µM), without a hit: top-dose activity change, negative = inhibition, most hits filed as inhibitors; AID 588342, 2011;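 note: plate controls were vehicle for no effect and reference inhibitor for full effect; nearly all actives have a fitted effect of over 55% in size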
Target sequence (P08659 whole entry, looked up): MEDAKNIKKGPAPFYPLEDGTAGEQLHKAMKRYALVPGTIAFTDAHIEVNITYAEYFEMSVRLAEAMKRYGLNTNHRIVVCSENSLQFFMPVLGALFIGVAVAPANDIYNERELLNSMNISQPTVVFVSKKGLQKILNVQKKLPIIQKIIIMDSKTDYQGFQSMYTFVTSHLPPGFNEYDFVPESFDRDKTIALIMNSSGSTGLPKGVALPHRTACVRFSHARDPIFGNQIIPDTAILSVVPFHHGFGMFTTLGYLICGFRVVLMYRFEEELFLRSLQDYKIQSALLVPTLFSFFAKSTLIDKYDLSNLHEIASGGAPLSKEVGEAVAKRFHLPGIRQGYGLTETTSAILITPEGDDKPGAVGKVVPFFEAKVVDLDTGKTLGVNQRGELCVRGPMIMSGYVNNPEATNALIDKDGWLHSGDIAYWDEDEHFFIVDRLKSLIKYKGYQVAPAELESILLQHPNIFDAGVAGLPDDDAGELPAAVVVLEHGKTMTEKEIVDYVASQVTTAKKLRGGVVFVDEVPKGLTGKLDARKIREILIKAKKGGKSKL
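Biochemical qHTS of compounds, final roughly 60 µM downward over six points, against 10 nM purified firefly luciferase using Km concentrations of substrates (10 uM D-luciferin, 10 uM ATP) in Tris acetate pH 7.5 buffer; luminescence output.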
ELG1 genotox – qHTS screen for small molecules that induce genotoxicity in human embryonic kidney (HEK293T) cells expressing luciferase-tagged ELG1. 330,000 tested, 1.3% active. Potency, µM (top dose mostly 46 µM), inactives show top-dose activity change, positive = activation, most hits filed as activators. HEK293T ELG1-luciferase reporter, luminescence, 16 h; note: % of control where 0% means no effect; nearly all actives have a fitted effect of over 60% in size
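Quantitative HTS format in 1536-well plates. HEK293T ELG1-luciferase reporter cells receive test compound and are incubated 16 hr at 37 °C, 5% CO2; ONE-Glo added, 30 min room temperature, then luminescence read.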
NPC1 promoter act – qHTS Assay for NPC1 Promoter Activators. Huh7 NPC1 promoter luciferase reporter, 24 h. Potency, µM (highest dose often 9.22 µM), without a hit: at the top dose activation, usual class: activators. 320,000 tested, 2.4% active; note: % of control where 0% means no effect; nearly all actives have a fitted effect of over 60% in size
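Stable NPC1-promoter luciferase Huh7 line; cpd (DMSO) 24 h, 37 °C, 5% CO2; Amplite luciferase reagent 10 min RT; luminescence readout. qHTS format.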
* marks the source's active call; other numbers are inactive results; u = inconclusive; x = not tested or not shown; [ ] = remark or other dose. Calls come from the whole dose curve; as a rule, active = well fitted curve in the direction sought with a large enough effect; inconclusive = small, poorly fitted or top-dose-only effect, or another doubt; inactive = no such curve, though single readings can be large; an effect the other way counts as inactive or inconclusive. Potency is the fitted concentration of half-maximal effect.

SMILES	SMN2 splice enh	Luc counter	Rab9 promoter act	FLuc counter	ELG1 genotox	NPC1 promoter act
CC(=O)N1CCc2cc(S(=O)(=O)NC(CC(C)C)C(=O)NCCc3cccc(C)c3)ccc21 (stereo unspecified)	4%	x	x	1%	x	x
Cc1ccc(NCc2nc3ccccc3n2C)cc1	2.2µM*	u	0.63µM*	3.4µM*	1.5µM*	1.1µM*
COc1ccc(NC(=O)Nc2ccc(C(C)C)cc2)cc1	x	x	u	u	12%	24%
Cc1ccc2nc(NCCc3ccc(Cl)cc3)c3nncn3c2c1	u	x	-2%	0%	0%	-2%
O=C(C#Cc1ccccc1)Nc1ccc(F)cc1	x	x	12%	12µM*	10%	16%
O=C(O)c1cccc(NC2=C(Cl)C(=O)c3ccccc3C2=O)c1	4%	-8%	u	17µM*	-24%	25%
CCN1C/C(=C/c2ccc(OC)c(O)c2)C(=O)/C(=C/c2ccc(OC)c(O)c2)C1	-105%	-1%	-44%	4%	-21%	-45%
Cc1cc(C)n(-c2ccc(C(=O)Nc3cccc(S(=O)(=O)N(C)C)c3)cc2)n1	-66%	4%	-19%	u	-7%	-14%
O=C(O)c1nc2ccccc2nc1C(=O)O	u	-5%	-1%	21µM*	u	-2%
COc1ccc(NC(=O)C(=O)NCCC2CCCCN2S(=O)(=O)c2cccs2)cc1 (stereo unspecified)	x	x	-15%	-14%	-5%	-27%
O=C(Nc1ccc(OC(F)(F)F)cc1)c1cc2ccccn2n1	x	x	x	2.7µM*	x	x
Cn1c(=O)c2sccc2n2c(CCC(=O)NCc3ccccc3)nnc12	26%	x	x	2%	x	x
C=CCN1C(=O)S/C(=C\c2ccc(N3CCOCC3)cc2C)C1=O	x	-2%	3.5µM*	6µM*	u	u
Cc1ccc(-c2nc3cccnc3s2)cc1NC(=O)Cc1ccccc1	x	x	x	1.1µM*	x	x
Oc1c(C(Nc2nc3ccccc3s2)c2ccco2)ccc2cccnc12 (stereo unspecified)	-99%	13%	4%	15µM*	18µM*	-1%
COc1ccc(NC(=O)c2cc3ccccn3n2)cc1	6.3µM*	-25%	u	2.1µM*	1.2µM*	1µM*
Cc1ccc(C(=O)CNc2cccc(Cl)c2)cc1	3%	-4%	u	2.7µM*	u	10%
Cc1ccc(OCCC(=O)OCC(=O)Nc2ccc3c(c2)OCCO3)cc1	x	x	2%	u	-1%	-1%
Cc1ccccc1-c1nnn(Cc2ccc(F)cc2Cl)n1	x	x	-1%[1.84 µM]	17µM*	9%	16%
Fc1cccc(F)c1/C=C/c1ccc2ccccc2n1	x	x	4µM*	0.27µM*	0.58µM*	u
O=C(c1cccc(S(=O)(=O)N2CCOCC2)c1)N1CCCC(C(F)(F)F)C1 (stereo unspecified)	x	x	3%	4%	-6%	1%
Cc1ccc(C)c(Nc2cc(C(=O)NCc3cccnc3)c3ccccc3n2)c1	x	x	1%	u	-10%	0%
COc1cccc(CNS(=O)(=O)c2ccc3c(c2)N(C)CCO3)c1	x	x	0%	0%	-5%	0%
COc1cc(/C=C2/C(=O)N(c3ccccc3)N=C2C)ccc1OS(=O)(=O)c1ccccc1	8%	1%	1%	-16%	3%	1%
CN(C)/C=N/c1cnc(C(=O)c2ccc(Cl)cc2)n1C	11µM*	0%	1.8µM*	11µM*	6.3µM*	1.8µM*
SMILES	SMN2 splice enh	Luc counter	Rab9 promoter act	FLuc counter	ELG1 genotox	NPC1 promoter act
COc1ccc([C@H]2[C@H](C(=O)C(C)(C)C)N3N=Cc4ccccc4C3C23C(=O)OC(C)(C)OC3=O)cc1 (stereo partly specified)	14µM*	-1%	1%	-9%	-1%	-1%
COc1cc(C=C2C(=O)OC(C)(C)OC2=O)ccc1OCC(=O)Nc1ccccc1	14%	4%	-8%	11µM*	u	-3%
COc1ccc(CCNC(=O)C(C)n2nc(C)c3sc4ccccc4c3c2=O)c(OC)c1 (stereo unspecified)	x	x	x	9.5µM*	x	x
CCOc1ccc(NC(=O)Nc2ccon2)cc1	x	x	u	24µM*	u	25%
c1ccc(-n2nnc3c(N4CCOCC4)ncnc32)cc1	12%	u	0.32µM*	1.5µM*	u	0.32µM*
COc1ccc(NC(=O)c2c(NC(=O)CCC(=O)O)sc3c2CCCCC3)cc1	x	4%	11%	-5%	-1%	-6%
Cc1ccnc2nc(C(=O)Nc3nnc(CC(C)C)s3)nn12	x	-1%	-2%	4%	8%	0%
CC(=O)c1sc(NCc2ccccc2)nc1C	x	x	17%	-12%	10%	9%
CCc1nn(CC(=O)N2CCC(C)CC2)c(=O)c2cc3occc3n12	x	x	x	-2%	x	x
CCOC(=O)Cc1c(C)nc2c(-c3ccc(OC)c(OC)c3)c(C)nn2c1C	-1%	x	x	0%	x	x
Cc1cc2oc(C(=O)Nc3nonc3C)c(C)c2cc1Cl	x	x	3.5µM*	-6%	u	u
CCOc1ccccc1CNC(=O)C1CCN(S(=O)(=O)c2cccc3nonc23)CC1	x	x	x	-1%	x	x
COc1ccc(Nc2cc(C(=O)NCCCN3CCOCC3)c3ccccc3n2)cc1OC	3%	-6%	1%	17µM*	-3%	4%
Cc1cc(C)n(-c2ccc(C(=O)Nc3ccc(C)c(S(=O)(=O)N(C)C)c3)cc2)n1	-15%[1.84 µM]	0%	-20%	17µM*	-10%	-4%
COc1ccc(-c2csc(NC(=O)c3cccc(N4C(=O)CCC4=O)c3)n2)cc1OC	x	x	-5%	15µM*	0%	-2%
Brc1ccc2nc(N3CCN(c4ccccc4)CC3)sc2c1	3.2µM*	2%	1µM*	u	2.3µM*	1.8µM*
COc1ccc(-c2noc(=O)n2Cc2ccccc2Cl)cc1	x	x	0%	-2%	-6%	-1%
N#C/C(=C\c1ccc(O)c(O)c1)C(=O)Nc1cccc2ncccc12	x	x	-1%	u	-27%	-1%
COc1cccc(CNC(=O)CN(c2ccc(C(C)C)cc2)S(=O)(=O)c2c(C)noc2C)c1	1%	x	2%	-1%	-3%	-1%
CCOc1ccc(C2CC(=O)c3c([nH]c(C(=O)OCCOc4ccccc4)c3C)C2)cc1 (stereo unspecified)	1%	x	x	-7%	x	x
O=C(Nc1nc(-c2ccc(Cl)s2)cs1)c1cccs1	5%	1%	27%	11µM*	7%	u
